Reference: PubChem BioAssay (NCATS)
Results filed as inconclusive are left out. The source made the active and inactive calls. Calls come from the whole dose curve; as a rule, active = well fitted curve in the direction sought with a large enough effect; inconclusive = small, poorly fitted or top-dose-only effect, or another doubt; inactive = no such curve, though single readings can be large; an effect the other way counts as inactive or inconclusive.

Assays:
[1] = Cell Viability - LYMP2-003 (AID 965);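 note: cells exposed to compounds for 24 h before reading; nearly all actives have a fitted effect of over 50% in size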
Procedure, shortened: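 Seed 2500 lymphoblastoid cells/well; incubate 5 hr, 37 C; add compounds; incubate 24 hr, 37 C; add CellTiter-Glo, 30 min RT; read luminescence. AC50 from Hill fit.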

[2] = Cell Viability - LYMP2-005 (AID 967)
Procedure, shortened: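 Acute cytotoxicity is scored as a concentration-dependent drop in intracellular ATP in human lymphoblastoid LYMP2-005 cells after 24 h compound treatment. ATP is quantified by luciferase luminescence, and AC50 is derived by Hill-equation modelling.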

[3] = Cell Viability - LYMP2-009 (AID 968); note: nearly all actives have a fitted effect of over 55% in size
[4] = Cell Viability - LYMP2-011 (AID 969); note: nearly all actives have a fitted effect of over 60% in size
Procedure, shortened: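 Luminescent ATP read-out (CellTiter-Glo, 30 min RT) after 24 hr compound exposure at 37 C in human lymphoblastoid cells, 2500 cells/well. Decreasing ATP indicates cytotoxicity; AC50 from standard Hill fit.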

[5] = Cell Viability - LYMP2-013 (AID 970); note: nearly all actives have a fitted effect of over 55% in size
Procedure, shortened: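 CellTiter-Glo luminescence (cellular ATP) read after 30 min at RT. Cells: human lymphoblastoid line, 2500/well, 24 hr compound exposure at 37 C. Tetraoctylammonium bromide positive control; AC50 via standard Hill fit of qHTS titrations.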

[6] = Cell Viability - LYMP2-015 (AID 971); note: nearly all actives have a fitted effect of over 55% in size
Procedure, shortened: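 qHTS cytotoxicity: 2500 cells/well, 5 hr 37 C, compound 24 hr 37 C, CellTiter-Glo 30 min RT, luminescence. Loss of ATP = toxicity; AC50 via standard Hill fit.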

[7] = Cell Viability - LYMP2-017 (AID 972); note: nearly all actives have a fitted effect of over 55% in size
Procedure, shortened: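 Luminescent ATP read-out (CellTiter-Glo, 30 min RT) reports viable cell number. Cells: human lymphoblastoid line, 2500 per well, 5 hr preincubation, 24 hr compound exposure at 37 C. AC50 is derived from qHTS concentration-response data using the standard Hill model.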

[8] = Cell Viability - LYMP2-019 (AID 973); note: nearly all actives have a fitted effect of over 55% in size
Procedure, shortened: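 qHTS, 1536-well; 2500 cells/well; 5 hr pre-incubation, 24 hr compound exposure, 37 C; CellTiter-Glo added, 30 min RT; luminescence read; AC50 via standard Hill equation.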

[9] = Cell Viability - LYMP2-021 (AID 974)
Procedure, shortened: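 ATP luminescence (CellTiter-Glo, 30 min RT) after 24 h compound exposure at 37 C; 2500 human lymphoblastoid cells/well, 5 h settle beforehand. Cytotoxicity = concentration-dependent ATP drop, AC50 by Hill fit.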

[10] = Cell Viability - LYMP2-023 (AID 975); note: nearly all actives have a fitted effect of over 55% in size
Procedure, shortened: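 CellTiter-Glo luminescence after 30 min at room temperature; decrease in intracellular ATP reflects toxicity. Cells: human lymphoblastoid line, 2500/well, 24 hr compound exposure at 37 C. AC50 fitted to standard Hill equation from concentration-response.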

[11] = Cell Viability - LYMP2-025 (AID 976)
Procedure, shortened: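 CellTiter-Glo luminescence (cellular ATP) after 24 h compound exposure at 37 C; LYMP2-025 human lymphoblastoid cells, 2500/well, complete medium. Tetraoctylammonium bromide positive control. AC50 by Hill equation fit of qHTS concentration-response.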

[12] = Cell Viability - LYMP2-002 (AID 977)
Procedure, shortened: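 Human lymphoblastoid cells (2500/well) in complete medium were preincubated 5 hr at 37 C, then exposed to compounds for 24 hr at 37 C. Intracellular ATP was read by CellTiter-Glo luminescence; AC50 came from Hill-equation concentration-response fits.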

[13] = Cell Viability - LYMP2-006 (AID 978); note: nearly all actives have a fitted effect of over 60% in size
Procedure, shortened: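 Cells are seeded at 2500 per well and rested 5 hr at 37 C. Compounds are added across a concentration series for 24 hr at 37 C, after which ATP is quantified by luciferase luminescence.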

[14] = Cell Viability - LYMP2-008 (AID 980); note: nearly all actives have a fitted effect of over 60% in size
Procedure, shortened: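 Luminescent ATP read-out (CellTiter-Glo, 30 min RT) after 24 hr compound exposure at 37 C of human lymphoblastoid cells in complete medium. Decrease in ATP taken as cytotoxicity; AC50 derived by standard Hill fit of qHTS concentration-response data.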

[15] = Cell Viability - LYMP2-010 (AID 981); note: nearly all actives have a fitted effect of over 55% in size
Procedure, shortened: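 qHTS cytotoxicity, 1536-well: 2500 cells/well, 5 hr settle, 24 hr compound at 37 C, CellTiter-Glo 30 min RT, luminescence read. Decrease in ATP = toxicity; AC50 via standard Hill equation. Positive control tetraoctylammonium bromide.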

[16] = Cell Viability - LYMP2-012 (AID 982)
[17] = Cell Viability - LYMP2-018 (AID 985); note: nearly all actives have a fitted effect of over 50% in size
Procedure, shortened: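 2500 cells/well; 5 hr 37 C; cmpd 24 hr 37 C, complete medium; CellTiter-Glo 30 min RT; luminescence. Tetraoctylammonium bromide positive control. AC50 via Hill fit.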

[18] = Cell Viability - LYMP2-020 (AID 986); note: nearly all actives have a fitted effect of over 55% in size
Procedure, shortened: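 qHTS, 2500 cells/well; 5 hr then 24 hr compound exposure, 37 C; CellTiter-Glo luminescence after 30 min RT; ATP decrease taken as cytotoxicity; AC50 via Hill equation; tetraoctylammonium bromide positive control.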

Measured: Potency
Potency is the fitted concentration of half-maximal effect.

N=C1C=CC(=C(c2ccc(N)cc2)c2ccc(N)cc2)C=C1
active: [1] 15.8 µM | [2] 12.6 µM | [3] 7.94 µM | [4] 7.94 µM | [5] 12.6 µM | [6] 10 µM | [7] 12.6 µM | [8] 7.94 µM | [9] 7.94 µM | [10] 10 µM | [11] 10 µM | [12] 7.94 µM | [13] 10 µM | [14] 7.94 µM | [15] 7.94 µM | [16] 7.94 µM | [17] 7.94 µM | [18] 3.98 µM
